Source: PubChem
Shown are actives, neighbours in structure and some others; about 0.96% of the full set was active somewhere.
TRHR ag – activates the human TRH receptor | activation, % at 2 µM | actives 0.18% (n = 360,000) | AID 493084 | P34981 | TRHR cells, calcium flux fluo-8, FDSS agonist mode; in the data active = activation above about 30%
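Fluo-8-loaded TRHR cells; 10 s baseline, compound added, kinetic Ca2+ fluorescence read 1/s, agonist mode.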
TRPML1 inh – blocks the human TRPML1 channel; Q9GZU1; TRPML1-inducible cells, Ca2+ dye fluorescence, FDSS; hits give low values; inhibition of EC80 agonist-evoked calcium signal; activity change, negative = inhibition, % (test concentration not listed); actives 0.02% (n = 390,000); AID 624415; in the data active = activity change below about -50%; inconclusive = between about -30% and that limit;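 note: stimulus is agonist 54-4 at its EC80 concentration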
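Calcium fluorescence in TRPML1-DL cells induced overnight with Tet: a 110 s read after compound pin addition, then a 110 s antagonist read after challenge with 54-4 at 4 uM final (EC80).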
TRHR enhancer – allosteric enhancers of human TRH receptor; enhancement, % at 2 µM; actives 0.66% (n = 360,000); AID 493056; TRHR cells, fluo-8 calcium fluorescence, EC20 TRH enhancement; in the data active = enhancement above about 30%
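TRHR-expressing cells loaded with fluo-8 calcium dye were read kinetically (ex 480/em 530) during compound addition, then stimulated with an EC20 of TRH (10 nM final). Enhancement of the Gq-mediated intracellular calcium response was scored.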
TRPV1 PAM – human TRPV1 potentiation; potentiation, % at 8.33 µM; TRPV1-expressing cells, Fluo-8 calcium influx, capsaicin EC20 potentiation; actives 0.02% (n = 320,000); AID 540277; in the data active = potentiation above about 80%; inconclusive = between about 30% and that limit
Target sequence (Q8NER1 whole entry, looked up): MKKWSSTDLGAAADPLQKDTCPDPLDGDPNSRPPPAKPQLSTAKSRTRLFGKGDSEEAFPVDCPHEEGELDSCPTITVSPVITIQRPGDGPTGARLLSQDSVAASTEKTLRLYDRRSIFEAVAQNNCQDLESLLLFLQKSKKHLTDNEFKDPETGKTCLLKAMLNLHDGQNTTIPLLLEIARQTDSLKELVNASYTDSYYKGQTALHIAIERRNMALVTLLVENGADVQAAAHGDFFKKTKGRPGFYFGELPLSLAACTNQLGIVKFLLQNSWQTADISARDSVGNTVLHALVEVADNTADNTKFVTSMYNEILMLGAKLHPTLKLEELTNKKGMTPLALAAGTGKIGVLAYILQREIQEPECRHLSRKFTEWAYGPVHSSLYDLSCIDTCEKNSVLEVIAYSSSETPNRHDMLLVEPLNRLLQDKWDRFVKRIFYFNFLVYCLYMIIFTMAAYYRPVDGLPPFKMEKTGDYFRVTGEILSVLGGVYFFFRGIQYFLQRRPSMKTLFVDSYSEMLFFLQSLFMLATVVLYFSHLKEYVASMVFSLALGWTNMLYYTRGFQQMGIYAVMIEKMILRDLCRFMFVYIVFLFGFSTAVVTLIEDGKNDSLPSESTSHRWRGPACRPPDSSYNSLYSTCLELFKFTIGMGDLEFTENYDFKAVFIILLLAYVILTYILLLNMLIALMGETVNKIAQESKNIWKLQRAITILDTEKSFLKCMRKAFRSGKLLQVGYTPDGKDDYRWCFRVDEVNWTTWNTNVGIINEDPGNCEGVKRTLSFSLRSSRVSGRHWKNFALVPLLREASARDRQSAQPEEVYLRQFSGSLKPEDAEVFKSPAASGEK
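TRPV1-expressing cells were cultured overnight at 35.5C and loaded with Fluo-8 calcium dye for 40 to 90 min at room temperature. After a 10 s baseline, compound was added and calcium influx was read kinetically for 3 min (ex 480/em 520 nm).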
TRPV1 agonist – agonists of human vanilloid receptor 1 (TRPV1) | Q8NER1 | TRPV1-expressing cells, Fluo-8 calcium influx, agonist mode | activation, % at 8.33 µM | actives 0.19% (n = 320,000); in the data active = activation above about 80%; inconclusive = between about 30% and that limit
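TRPV1-expressing cells were cultured overnight at 35.5C and loaded with Fluo-8 calcium dye for 40 to 90 min at room temperature. After a 10 s baseline, compound was added and calcium influx was read kinetically for 3 min (ex 480/em 520 nm).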
TRPML1 agonist – activates the human TRPML1 channel. actives 0.12% (n = 410,000). AID 624414. activation, % (no concentration beside the values). TRPML1-expressing cells, Ca2+ dye fluorescence, FDSS. Q9GZU1; in the data active = activation above about 50%; inconclusive = mostly about 30% to 49%
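Tet-induced TRPML1-DL cells, 1,500 per well, cultured overnight, were loaded with a no-wash Ca2+ dye for 45–90 min. Calcium fluorescence was recorded on the FDSS for 110 s after compound addition, before the EC80 agonist (4 uM 54-4) was added.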
Large screens that a line does not name were inactive.

O=C(CCl)c1ccc(O)c(O)c1	none (no result: TRHR ag, TRPML1 inh, TRHR enhancer, TRPV1 PAM, TRPV1 agonist)
O=[N+]([O-])c1ccc(NCc2ccccc2)c2nonc12	TRHR ag 215, TRPV1 agonist 126, TRPML1 agonist 77
Nc1ncc(P(=S)(N2CCOCC2)N2CCOCC2)s1	none
COc1ccccc1-n1c(/C=C/c2ccc(O)cc2)nc2ccccc2c1=O	TRHR enhancer 39
CCC(=O)O[C@H]1CC[C@H]2[C@@H]3CCC4=CC(=O)CC[C@]4(C)[C@H]3CC[C@]12C	none (no result: TRHR ag, TRHR enhancer, TRPV1 PAM, TRPV1 agonist)
O=C(CN1CCOCC1)c1ccc2ccccc2c1	none (no result: TRHR ag, TRPML1 inh, TRHR enhancer, TRPV1 PAM, TRPV1 agonist)
CC(C)NC(C)C(=O)c1ccc2ccccc2c1 (configuration not stated)	TRHR enhancer 37
C=Cn1c(P(=S)(N2CCOCC2)N2CCOCC2)cc2c1CCCC2	TRPML1 agonist 68
O=C(CCn1nc(-c2ccc(Cl)cc2)ccc1=O)N1CCC2(CC1)OCCO2	none
O=C(c1cc(F)ccc1F)C1CCCN(Cc2ccc3nonc3c2)C1 (configuration not stated)	none
NCC(=O)c1ccc(Br)cc1	none (no result: TRHR ag, TRPML1 inh, TRHR enhancer, TRPV1 PAM, TRPV1 agonist)
O=C(Cc1ccccc1)N1CCN(Cc2ccc(Cl)cc2)CC1	none (no result: TRHR ag, TRHR enhancer, TRPV1 PAM, TRPV1 agonist)
O=C(Nc1ccc(Br)cc1C(=O)c1ccccc1Cl)c1ccccc1F	TRPML1 agonist 77 (no result: TRPV1 PAM, TRPV1 agonist)
NCC(=O)c1cccc([N+](=O)[O-])c1	none (no result: TRHR ag, TRPML1 inh, TRHR enhancer, TRPV1 PAM, TRPV1 agonist)
Fc1ccccc1N1CCN(Cc2c(F)cccc2F)CC1	TRHR enhancer 37
CN1/C(=C\C=C2C(=O)NC(=S)NC2=O)C(C)(C)c2ccccc21	TRHR ag 175, TRPV1 agonist 98, TRPML1 agonist 117
O=[N+]([O-])c1ccc(NCc2ccc(Cl)cc2)c2ccncc12	none
Oc1ccc(Cl)cc1CN1CCN(Cc2ccccc2)CC1	TRHR enhancer 31
Cc1ccc(C(=O)CN2CCOCC2)cc1	none (no result: TRHR ag, TRPML1 inh, TRHR enhancer, TRPV1 PAM, TRPV1 agonist)
COC(=O)C1=C(c2ccc(F)cc2OCc2ccccc2)C[C@@H]2CC[C@H]1N2C(=O)NCc1ccccc1	none
Cc1cc2c(C(F)(F)F)cc(=O)oc2c2c1NCCC2	TRHR ag 91, TRPV1 agonist inconclusive, TRPML1 agonist inconclusive
O=C(Cn1nc(-c2ccc(Cl)cc2)ccc1=O)N1CCC2(CC1)OCCO2	TRPV1 PAM 105
O=P1(Oc2ccccc2)CC=CC(COC(c2ccccc2)(c2ccccc2)c2ccccc2)O1 (configuration not stated)	none (no result: TRHR ag, TRHR enhancer, TRPV1 PAM, TRPV1 agonist)
COc1cc(/C=C/c2nc3ccccc3c(=O)n2-c2ccccc2O)ccc1O	TRHR ag 36
COC1=C(C)C(=O)c2c(c(COC(N)=O)c3n2C[C@@H]2[C@@H]3N2C)C1=O (some centres not stated)	none (no result: TRHR ag, TRPML1 inh, TRHR enhancer, TRPV1 PAM, TRPV1 agonist)
COC(=O)C1=C(c2ccc(F)cc2OCc2ccccc2)C[C@@H]2CC[C@H]1N2C(=O)N1CCC(O)CC1	TRHR enhancer 37, TRPV1 agonist inconclusive
O=[N+]([O-])c1ccc(N2CCCCCC2)c2nonc12	TRHR ag 142, TRPV1 agonist inconclusive, TRPML1 agonist 110
O=C(c1cc(F)ccc1F)C1CCCN(Cc2cc(Cl)ccc2O)C1 (configuration not stated)	TRHR enhancer 34
O=c1cc(C(F)(F)F)c2cc3c4c(c2o1)CCCN4CCC3	TRHR ag 240, TRPV1 agonist inconclusive, TRPML1 agonist 106
O=C1NC(=O)C(=C/C=C/c2coc3ccc(Br)cc3c2=O)C(=O)N1	TRHR ag 41 (no result: TRPML1 inh, TRPML1 agonist)
C=C1C=C(C(F)F)n2ncc(C(=O)NCc3ccccc3F)c2N1	none (no result: TRHR ag, TRPML1 inh, TRHR enhancer, TRPV1 PAM, TRPV1 agonist)
COc1ccccc1-n1c(/C=C/c2ccccc2)nc2ccccc2c1=O	none (no result: TRPV1 PAM, TRPV1 agonist)
Nc1ccc2ccc3cccc[n+]3c2c1	TRHR ag 65, TRPML1 agonist 87
CCCCn1c(O)c(/C(C)=N/NC(=O)Nc2ccccc2)c(=O)[nH]c1=O	TRHR enhancer 35 (no result: TRPV1 PAM, TRPV1 agonist)
C[C@H]1CCCC=CC2C[C@H](O)C[C@@H]2[C@H](O)C=CC(=O)O1 (some centres not stated)	none (no result: TRHR ag, TRPML1 inh, TRHR enhancer, TRPV1 PAM, TRPV1 agonist)
C[C@@H](C1CC[C@@]2(O)C3=CC(=O)[C@@H]4C[C@@H](O)[C@@H](O)C[C@]4(C)[C@H]3CC[C@]12C)[C@H](O)CCC(C)(C)O (some centres not stated)	none (no result: TRHR ag, TRHR enhancer, TRPV1 PAM, TRPV1 agonist)
